A selection: hits, their analogues and other compounds. The true share with any hit is near 2.4%.
GLS inhibitor: glutaminase GLS (human) inhibition | O94925 | GLS enzymatic activity, qHTS titration | Potency, µM (top dose mostly 45.5 µM), usual class: inhibitors | 0.21% of 410,000 active | AID 624170
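hKGA; 45 mM KH2PO4 pH 8.2 + 0.02% Tween-20; cpd via pin tool; 1 mM Gln soln; GluOx/HRP/Amplex Red; RT 30 min; fluor. t0 & final.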
Pol beta inh: DNA polymerase beta (human) inhibition. Pol beta primer extension/strand displacement, fluorescence kinetic. Potency, µM (top dose mostly 114 µM), actives largely listed as inhibitors. 1.3% of 340,000 active
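Preincubation: enzyme (10 nM) with compound, 15 min, RT. Reaction: substrate added to 50 nM final. Reads: 0 and 10 min. Analysis: normalized, Hill fit.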
Pol kappa inh: inhibitors of human DNA polymerase kappa; Potency, µM (series often up to 107 µM), hits mostly inhibitors; 0.53% of 400,000 active; purified Pol kappa, fluorescent DNA synthesis assay, 10 min; Q9UBT6
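Readout: fluorescence, taken kinetically at 0 and 10 min. Conditions: 10 nM Pol kappa, 15 min RT compound preincubation, 50 nM substrate final. Controls: enzyme-free buffer wells.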
POLI inh: inhibitors of human DNA polymerase iota; 1% of 390,000 active; Potency, µM (top dose mostly 115 µM), most hits filed as inhibitors; Pol iota fluorescent replication assay, 10 min; AID 588590
Target sequence (Q9UNA4 whole entry, looked up): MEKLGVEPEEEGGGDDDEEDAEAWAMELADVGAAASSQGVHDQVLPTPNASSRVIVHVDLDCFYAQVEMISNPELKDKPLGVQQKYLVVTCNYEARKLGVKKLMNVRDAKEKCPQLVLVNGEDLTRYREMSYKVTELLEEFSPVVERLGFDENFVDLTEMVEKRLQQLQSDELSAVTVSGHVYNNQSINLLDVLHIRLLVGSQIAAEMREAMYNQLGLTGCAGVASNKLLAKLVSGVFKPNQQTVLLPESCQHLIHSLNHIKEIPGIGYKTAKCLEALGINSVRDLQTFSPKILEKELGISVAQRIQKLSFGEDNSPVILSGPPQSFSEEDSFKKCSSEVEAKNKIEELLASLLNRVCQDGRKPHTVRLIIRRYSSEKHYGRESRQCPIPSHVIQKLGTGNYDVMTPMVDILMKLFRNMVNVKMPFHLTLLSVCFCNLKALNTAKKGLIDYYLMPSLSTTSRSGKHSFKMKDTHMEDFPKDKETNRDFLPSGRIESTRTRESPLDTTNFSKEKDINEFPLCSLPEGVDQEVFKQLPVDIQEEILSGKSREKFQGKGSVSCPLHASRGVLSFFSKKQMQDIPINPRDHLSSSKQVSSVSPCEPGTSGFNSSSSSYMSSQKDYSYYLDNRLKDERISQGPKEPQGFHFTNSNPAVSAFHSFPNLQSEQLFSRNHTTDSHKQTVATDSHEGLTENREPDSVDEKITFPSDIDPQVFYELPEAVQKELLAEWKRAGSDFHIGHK
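Pol iota at 10 nM preincubated 15 min with compounds at room temperature; reaction started with fluorescent substrate, 50 nM final. Fluorescence read kinetically at 0 and 10 min; buffer-only wells as negative control.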
APE1 inh: inhibitors of human APE1 endonuclease; P27695; recombinant APE1, TAMRA/BHQ-2 abasic DNA cleavage fluorescence; Potency, µM (doses to about 65.8 µM), hits mostly inhibitors; 0.35% of 350,000 active; AID 2517; note: nearly all actives have a fitted effect of over 55% in size
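Substrate: short duplex with […] THF abasic site, 5'-TAMRA and 3'-BHQ-2, 50 nM final. APE1 at 0.75 nM, preincubated 15 min RT with compound. Fluorescence increase from first to third read measured activity.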
POLH inh: blocks human DNA polymerase eta activity; Q9Y253; recombinant Pol eta, fluorescent DNA replication assay; Potency, µM (doses to about 114 µM), most hits filed as inhibitors; 1.2% of 390,000 active; AID 588591
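Pol eta at 10 nM preincubated with compounds 15 min at room temperature; reaction started with fluorescent substrate (50 nM final) and read kinetically at 0 and 10 min.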
A number is an active result; . = inactive; ? = inconclusive; / = not tested or not shown; [ ] = remark or other dose. Calls come from the whole dose curve; as a rule, active = well fitted curve in the direction sought with a large enough effect; inconclusive = small, poorly fitted or top-dose-only effect, or another doubt; inactive = no such curve, though single readings can be large; an effect the other way counts as inactive or inconclusive.

SMILES	GLS inhibitor	Pol beta inh	Pol kappa inh	POLI inh	APE1 inh	POLH inh
COc1ccc(OCc2nnc(SCC(=O)Nc3cccc(Cl)c3)o2)cc1	.	.	.	.	.	.
C#CCOCCOCCOCCNc1nc(N2CCN(C(=O)CCCCCCCCCCNC(=O)Cn3cc(CCCCCN)nn3)CC2)nc(N2CCN(C(=O)CCCCCCCCCCNC(=O)[C@H]([C@@H](C)CC)n3cc(CCCCN=C(N)N)nn3)CC2)n1	?	/	.	?	?	79.4µM
O=C(O)C1CCCC1	/	/	28.2µM	?	/	/
CSc1ncccc1C(=O)OCC(=O)NC1CCCc2ccccc21 (stereo unspecified)	.	/	.	.	.	.
NC(=O)[C@@H]1CC2(CC(c3cccc(NC(=O)CC(c4ccccc4)c4ccccc4)c3)=NO2)CN1C(=O)c1ccc(Cl)cc1 (stereo partly specified)	.	.	.	?	.	.
O=C(NCC(c1ccc2c(c1)OCO2)N1CCOCC1)C(=O)Nc1ccccc1 (stereo unspecified)	.	.	.	17.8µM	/	.
Cc1cccc(C(=O)OCC(=O)c2ccc(CC(=O)N3CCOCC3)s2)c1C	.	/	79.4µM	.	.	10µM
O=C(CCCCCCCCC(=O)N/N=C/c1ccco1)N/N=C/c1ccco1	.	50.1µM	.	?	?	.
Cc1ccc(C)c(S(=O)(=O)N2CCN(C(=O)/C=C/c3ccco3)CC2)c1	.	/	50.1µM	28.2µM	.	35.5µM
COc1ccc(OC)c(S(=O)(=O)Nc2ccc(O)c(Sc3ncn[nH]3)c2)c1	.	79µM	.	?	.	?
NC(=O)c1ccc(NC(=O)CSC2=Nc3ccccc3C3CC=NN23)cc1 (stereo unspecified)	.	.	.	?	.	?
CCCCn1c(C)cc2c(c1=O)C1O[C@](c3ccsc3)(Cc3ccccc31)O2	/	2.2µM	/	/	.[12.4 µM]	/
CCC(C)NC(=O)CS(=O)Cc1nc(-c2cccc(OC)c2)oc1C (stereo unspecified)	.	.	.	.	.	.
CCCCC1=CC2=CC(=O)C(C)(OC(=O)c3cnc4ccccc4n3)C(=O)C2=CO1 (stereo unspecified)	/	50.1µM	/	/	.	/
COc1ccc(OC)c(NC(=O)CC2SC(=N)N(c3ccccc3)C2=O)c1 (stereo unspecified)	.	.	.	.	.	.
CNC(=O)c1cc2c(=O)n3cc(C)ccc3nc2n(Cc2ccco2)c1=N	/	.	/	/	.	/
Cn1c(NCCO)nc2c1c(=O)n(Cc1ccc(F)cc1)c(=O)n2C	.	.	.	.	.	.
Cc1ccc(NC(=O)Nc2cnc3ccccc3c2)cc1	.	20µM	.	.	.	.
Cn1nnnc1SCC(=O)c1ccco1	.	?	.	.	.	.
COc1cccc(CNC(=O)Cn2nc(C)c3sc4ccccc4c3c2=O)c1OC	.	.	.	.	/	.
[O-][n+]1onc2c1CCC(=N/O)/C2=N\Nc1ccccc1	/	39.8µM	/	/	?	/
Cc1nn(CC(=O)NCCCc2ccccc2)c(=O)c2cccn12	.	.	.	.	.	.
COc1ccc(/C=C(\C#N)C(=O)OC2CCOC2=O)cc1 (stereo unspecified)	.	.	.	.	.	.
O=c1c2c3c(sc2ncn1/N=C/c1ccc([N+](=O)[O-])o1)CCCC3	.	.	.	.	.	.
COc1ccccc1C1(O)CC2CCC(C1)N2S(=O)(=O)c1ccc(C(C)=O)cc1 (stereo unspecified)	.	.	.	100µM	.	.
SMILES	GLS inhibitor	Pol beta inh	Pol kappa inh	POLI inh	APE1 inh	POLH inh
Nc1c(S(=O)(=O)O)cc(NC(=O)c2ccccc2)c2c1C(=O)c1ccccc1C2=O	?	22.4µM	.	?	21.2µM	17.8µM
Cc1nnc(SCC(=O)N2N=C(c3ccc(Cl)cc3)CC2c2ccco2)[nH]c1=O (stereo unspecified)	.	20µM	50µM	?	.	?
N#Cc1c(-c2ccccc2)cc(-c2ccco2)c(C#N)c1N	/	39.8µM	/	/	.	/
O=C(COc1ccccc1)NCC(=O)N/N=C/c1cc(Br)ccc1OCc1ccccc1	.	.	.	.	.	.
CCN1/C(=C/c2ccc3cc(C)ccc3[n+]2CC)Sc2ccc3sccc3c21	.	/	.	.	/	?
CNC(=O)NC(=O)C(C)OC(=O)c1c2c(nc3ccccc13)/C(=C/c1cccs1)CC2 (stereo unspecified)	.	?	.	?	.	.

Screening results: PubChem, National Center for Advancing Translational Sciences (NCATS)
